High-throughput results from PubChem.
RE007 growth inh – less growth of the S. pombe RE007 Vpr strain; S. pombe RE007 Vpr strain, BacTiter-Glo ATP luminescence, 24 h; Potency, µM (doses to about 92.2 µM), inactives show top-dose activity change, negative = less growth, most hits filed as inhibitors; 0.21% of 360,000 active; AID 651644; active means well fitted falling curve with a large enough effect; inconclusive means small, poorly fitted or top-dose-only effect; inactive means no such curve, though single readings can be large or run the other way; further: on the % scale 0 is the no-effect control and ±100 the full control effect; nearly all actives have a fitted effect of over 50% in size
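Fission yeast RE007 carrying one integrated HIV-1 vpr copy, seeded at OD 0.01 in PMG+AL medium with 23 nL pinned compound. Grown 24 h at 30 degrees; viability read by BacTiter-Glo luminescence after 5 min.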
Pf growth 48h – P. falciparum growth inhibition at 48 hours (one generation); P. falciparum luciferase growth in erythrocytes, 48 h; Potency, µM (top dose mostly 28.7 µM), for the others: at the highest dose activity change, negative = inhibition, hits mostly inhibitors; 5.9% of 310,000 active; AID 504832; further: on the % scale 0 is the no-effect control and ±100 the full control effect
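Luminescence readout; reporter = integrated firefly luciferase in P. falciparum. RBC culture at 2% hematocrit, 0.1% parasitemia final, 37 C/5% CO2; decreased signal taken as growth inhibition.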
NS1 function inh – inhibitors of influenza NS1 protein function | Potency, µM (doses to about 46.1 µM), inactives show at the highest dose activity, positive = more growth | 0.4% of 270,000 active | AID 2326; calls by dose curve; further: actives are rising curves; nearly all actives have a fitted effect of over 50% in size
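Read-out: OD600 growth recovery of NS1-expressing budding yeast. Cells grown overnight at 30C in -URA glucose medium, washed, resuspended and diluted 1:100 in 2% galactose assay medium, pH 6.0. Same strain lacking NS1 served as positive control.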
Pf growth 96h – inhibits malaria parasite growth, 96 h; P. falciparum luciferase reporter growth, 96 h; Potency, µM (doses to about 28.7 µM), without a hit: top-dose activity change, negative = inhibition, actives largely listed as inhibitors; 6.9% of 320,000 active; further: on the % scale 0 is the no-effect control and ±100 the full control effect
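Delayed-death screen, second-generation endpoint: infected erythrocytes, 2% hematocrit, 0.05% parasitemia final; 96 hours at 37 C, 5% CO2; luciferase detection reagent; luminescence decrease equals reduced growth.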
SARS PLP yeast – blocks SARS-CoV papain-like protease in a yeast assay; S. cerevisiae expressing SARS-CoV PLpro, growth rescue; 0.19% of 330,000 active; Potency, µM (doses to about 32.9 µM), inactives show at the highest dose activity, positive = growth rescue, most hits filed as activators; calls by dose curve; further: 0% is about no effect; nearly all actives have a fitted effect of over 55% in size
Starred values were filed as active, the others as inactive; ? = inconclusive; · = not tested or not shown; [ ] = another dose, or the depositor's remark. Most compounds without a hit are left out; they make up all but 9.5% or so of the library. Unless noted, the call rests on the fitted dose curve; in most records, active means well fitted inhibition curve with a large enough effect; inconclusive means small, poorly fitted or top-dose-only effect, or another doubt; inactive means no such curve, though single readings can be large or run the other way. Potency means the concentration at half of the fitted maximal effect.

SMILES	RE007 growth inh	Pf growth 48h	NS1 function inh	Pf growth 96h	SARS PLP yeast
Cc1ccc2c(c1)C1CN(C)CCC1N2C(=O)Nc1cccc(C(F)(F)F)c1 (stereo unspecified)	-7%	9.3µM*	0%	·	-5%
O=C(c1ccco1)N(Cc1cccc([N+](=O)[O-])c1)c1ccc(Br)cc1	13%	-18%	4%	?	0%
O=C(Oc1cccc2cccnc12)c1ccccc1	·	?	·	-7%	·
O=C(NNc1ccc(C2CCCCC2)cc1)C(O)(c1ccccc1)c1cccs1 (stereo unspecified)	18%	?	-6%	74%	-31%
COc1ccccc1NS(=O)(=O)c1ccc(C(=O)N2CCN(c3ccccn3)CC2)cc1	-14%	·	·	·	-2%
c1ccc(-c2nnc(-c3ccccn3)c(-c3ccccn3)n2)nc1	5%	?	-20%	?	7%
Cc1cc(Br)ccc1NC(=O)CN(C)C(=O)C1CCN(c2ncnc3sc(C)c(C)c23)CC1	0%	·	·	·	·
COc1ccc(N2CCN(C(=O)CCS(=O)(=O)c3ccc4c(c3)NC(=O)C(C)S4)CC2)cc1 (stereo unspecified)	0%	?	11%	9.3µM*	-2%
O=C(O)CCn1nnc2ccccc21	11%	24%	3%	22%	0%
COc1ccc(-c2[nH]ncc2Oc2ccccc2OC)c(O)c1	-5%	?	-41%	-13%	-20%
CC(C)C12CC[C@@]3(CC[C@H]4[C@@](C)(CCC[C@]4(C)C(=O)O)[C@@H]3C1)[C@@H](CN)C2	·	·	-10%	·	·
Cc1ccc(NC2=NC3(CCCCC3)N=C(N)N2)c(C)c1	-1%	?	-5%	8.3µM*	5%
Cc1c(Cl)cccc1NC(=S)N1CCC(N(C)CC2CCCO2)CC1 (stereo unspecified)	-8%	4%	·	6.6µM*	2%
COc1ccc(Cl)cc1NC(=O)C(C)N(C)Cc1ccc(C(F)(F)F)cc1 (stereo unspecified)	25%	7.4µM*	2%	2.1µM*	-3%
COc1cc2c(cc1OC)-c1cc(NC3CCCCCCC3)nc(=O)n1CC2	1%	?	-51%	7.4µM*	14%
O=C(C1CCN(C2CCN(Cc3ccc4c(c3)CCO4)CC2)CC1)N1CCOCC1	31%	14%	0%	12µM*	1%
CCOc1ccc(N(CC(=O)N2CCN(c3ccc(F)cc3)CC2)S(=O)(=O)c2c(C)noc2C)cc1	-2%	10µM*	12%	?	2%
CCCCN(CCCNC(=O)C1CCN(C(=O)c2cc3sccc3n2C)CC1)Cc1ccccc1	-4%	5.2µM*	-14%	42%	0%
COCC1CCCCN1C(=O)c1ccc(OC)c(OC2CCN(C(C)C)CC2)c1 (stereo unspecified)	2%	10%	-9%	61%	-4%
CSCC[C@H](NC(=O)c1ccc(Cl)c(S(=O)(=O)N2CCCC2)c1)c1nc2ccccc2[nH]1	-1%	12µM*	?	10µM*	3%
O=C(c1ccc(Cl)cc1)C1CCCN(Cc2cccn2-c2cccnc2)C1 (stereo unspecified)	4%	24%	5%	1%	0%
COc1ccc(C(CNC(=O)c2ccc(OC)c(S(=O)(=O)N3CCCC3)c2)N2CCCC2)cc1 (stereo unspecified)	-12%	?	·	10µM*	-8%
COc1cccc(C(C(=O)NC2CCCC2)N(C(=O)c2ccco2)c2ccc(-n3cnnn3)c(C)c2)c1OC (stereo unspecified)	-23%	9.3µM*	-6%	34%	0%
Cc1ccc(S(=O)(=O)Cc2ccc(C(=O)NCc3cccs3)o2)cc1	-8%	·	2%	3.7µM*	6%
Clc1ccccc1CN1CCNCC1	3%	21%	12%	8.3µM*	-1%
SMILES	RE007 growth inh	Pf growth 48h	NS1 function inh	Pf growth 96h	SARS PLP yeast
COc1ccc(N(CC(O)Cn2c3ccccc3c3ccccc32)S(=O)(=O)c2ccccc2)cc1 (stereo unspecified)	14%	?	?	10µM*	2%
CC(OC(=O)Cc1c[nH]c2ccccc12)C(=O)Nc1ccccc1F (stereo unspecified)	13%	8%	·	2%	1%
C=Cn1c(C(=O)O)cc(CC)c1-c1ccccc1	11%	8%	-60%	1.5µM*	-7%
O=C(NC(=S)N1CCCc2ccccc21)c1ccccc1	-12%	3%	7%	?	-3%
CCOC(=O)/C=C(C)/C=C/CC(C)CCCC(C)C (stereo unspecified)	·	0%	·	-104%	·
Cc1ccc(Cn2nnnc2CN2CCC(NC(=O)c3ccc(Br)cc3)CC2)cc1	1%	3.7µM*	4%	?	7%
CNC(=O)c1nc(C)n(-c2ccc(Cl)cc2Cl)n1	14%	-13%	·	?	0%
CCNCCC1(CC)C(=O)NC(=O)NC1=O	·	·	-3%	·	·
CC1(C)C=C(c2ccc(O)cc2)CC(C)(C)N1	-4%	4%	4%	13µM*	?
CC1=Nc2cc(C(=O)NCCCOC(C)C)ccc2Sc2ccccc21	2%	?	·	?	1%
CCn1c(SCC(=O)c2ccc(C)cc2)nnc1-c1ccoc1C	12%	-11%	-13%	15µM*	-11%
CCCCn1nnnc1C(c1ccccc1)N1CCN(c2cc(C)ccc2C)CC1 (stereo unspecified)	2%	·	·	·	·
CCOc1cc(CN2CCCC(N3CCc4ccccc4C3)C2)ccc1O (stereo unspecified)	2%	?	5%	414%	-1%
COc1ccc(C(=O)COC(=O)c2cc([N+](=O)[O-])ccc2N2CCOCC2)c(OC)c1	-2%	-8%	·	2%	5%
CCOCCCn1c(SCC(=O)Nc2cccc(S(=O)(=O)NC3=NCCCCC3)c2)nc2ccccc2c1=O	-3%	6.6µM*	0%	-10%	-1%
Cc1ccc(-c2cc(C(=O)OCn3nnc4ccccc4c3=O)c3ccccc3n2)cc1	3%	-21%	4%	16%	3%
CCN1CCCC1CNC(=O)c1cc(COc2ccc(C)c(C)c2)on1 (stereo unspecified)	-1%	-25%	3%	13µM*	0%
COc1ccc(NC(=O)CC2C(=O)N(c3cccc(OC)c3)C(=O)N2CCC(C)C)cc1 (stereo unspecified)	-8%	·	-6%	12µM*	-11%
